# According to ChEMBL document CHEMBL3988442, “University of Dundee, Small-Polar-MMV Screening Library” (2021):
# Legend:
# [1] = biological target: T1, Aspartate--tRNA(Asp/Asn) ligase (Mycobacterium tuberculosis (strain ATCC 25618 / H37Rv)) (UniProt P9WFW3); test: Assay for Asp RNA synthetase-1 from Mycobacterium tuberculosis; assay type: functional; design: scale not given: direction of the effect not stated beside the values; settings: 30 µM; further: in the data most compounds retested in dose-response had high values
# T1 sequence (whole entry): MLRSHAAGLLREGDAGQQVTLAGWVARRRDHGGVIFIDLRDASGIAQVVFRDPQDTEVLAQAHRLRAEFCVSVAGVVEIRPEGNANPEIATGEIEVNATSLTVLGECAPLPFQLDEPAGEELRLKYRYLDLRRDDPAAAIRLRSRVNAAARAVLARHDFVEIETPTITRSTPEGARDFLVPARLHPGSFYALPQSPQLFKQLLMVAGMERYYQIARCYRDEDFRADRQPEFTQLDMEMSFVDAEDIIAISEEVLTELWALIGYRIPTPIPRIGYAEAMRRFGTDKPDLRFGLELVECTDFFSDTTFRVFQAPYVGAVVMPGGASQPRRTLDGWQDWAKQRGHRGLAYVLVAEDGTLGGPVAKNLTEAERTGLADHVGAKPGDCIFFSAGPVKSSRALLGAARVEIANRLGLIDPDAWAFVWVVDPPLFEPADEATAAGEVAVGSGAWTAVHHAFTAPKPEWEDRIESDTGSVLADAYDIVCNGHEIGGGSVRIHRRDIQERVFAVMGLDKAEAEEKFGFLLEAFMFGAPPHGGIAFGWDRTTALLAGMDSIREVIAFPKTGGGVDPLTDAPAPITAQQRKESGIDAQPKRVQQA
# [2] = biological target: Shiga toxin 2 (Escherichia coli O157:H7) (UniProt P09385+P09386); test: E. coli 0.157:H7 Shiga Toxin SOP - stx2 screening assay; assay type: functional; design: scale not given: direction of the effect not stated beside the values; settings: 30 µM
Compound,Percent Effect [1] [%],Percent Effect [2] [%]
Cc1ccc(C(CNCc2ccncc2)N2CCOCC2)s1 (configuration not stated),2.18,-29.8
O=C(c1cnccn1)N1CCN(Cc2csc(-c3ccccc3)n2)CC1,1.34,26.4
Cn1cc(CN2CCN(Cc3nccn3C)CC2)cn1,-2.81,-37.2
O=C(CC1CC1)NCc1cn2c(n1)CN(C(=O)c1cccnc1)CC2,3.04,-29.1
O=C(NCCCN1CCOCC1)c1ccn(-c2ccc3ccccn23)n1,3.71,-18.9
CC(C)NC(=O)N1CCN(S(=O)(=O)C2CC2)CC2(CC(=O)N(C)C2)C1 (configuration not stated),-1.56,-20.5
Cc1cnc2c(S(=O)(=O)NCC3CCN(C4CC4)C3)cccc2c1 (configuration not stated),3.65,25.5
Cc1cc(CN(C)C(=O)C2CCCN(C(=O)c3ccc(Cl)cc3)C2)no1 (configuration not stated),8.83,-26.7
Cc1nc(C)c(CNC(=O)NC(c2nnc3n2CCC3)C(C)C)s1 (configuration not stated),0.0985,-7.7
OC(CN1CCOCC1)c1ccc(OC(F)(F)F)cc1 (configuration not stated),-1.62,13.6
Cn1cnnc1S(=O)(=O)C1CCN(S(=O)(=O)c2ccc(F)c(Cl)c2)CC1,2.04,-2.86
Cc1cnn(CC(C)NCc2csc(-c3ccsc3)n2)c1 (configuration not stated),-7.44,-28
CCc1noc(C(C)N2CCN(Cc3nc(C)c(C)o3)CC2)n1 (configuration not stated),-6.81,10.2
CCN(C1CCS(=O)(=O)C1)S(=O)(=O)c1cccc2cc(C)cnc12 (configuration not stated),-1.66,30.4
Cc1ccc(CNC2CCN(CCc3ccncc3)CC2)cc1C,-5.11,-49.6
c1ccc2oc(CCCN3CCOC(Cn4cccn4)C3)nc2c1 (configuration not stated),0.605,-3.52
Cc1oc(-c2ccco2)nc1CC(=O)N1CCC(C(O)C(F)(F)F)CC1 (configuration not stated),-5.79,4.07
COCCN1CCN(Cc2cccc(OCC(N)=O)c2)CC1C (configuration not stated),-6.54,-6.57
COc1c(C2CCCN2C(=O)c2ccc3cc[nH]c3c2)c(C)nn1C (configuration not stated),-1.15,3.54
CCSc1cc(C(=O)NCCC(=O)Nc2ccccn2)ccn1,-1.96,-56.5
COCCn1c2c(ccc1=O)CC(NS(C)(=O)=O)CC2 (configuration not stated),2.72,-20.6
NC(=O)CSCCC(=O)N1CCCC1c1ccsc1 (configuration not stated),-7.94,6.46
Cc1noc(C)c1CCC(=O)N1CCN(CCn2cccn2)CC1,-5.26,-11.4
O=C1CC(c2ccc(C(=O)O)cc2)c2ncn(-c3cccc(F)c3)c2N1 (configuration not stated),7.81,-17.3
CC(=O)N1CCCN(C(=O)NCc2cc[nH]n2)CC1,-1.74,-9.44
CC(C)C1CN(C(=O)c2nccnc2N)CCS1 (configuration not stated),13,-15.2

Compound,Percent Effect [1] [%],Percent Effect [2] [%]
CCC(=O)N1CCC(Cc2nccnc2Nc2ccccn2)CC1,-0.309,11.3
O=C(CCN1CCCC1=O)NCc1cccnc1Oc1ccccc1,-8.91,8.3
Cc1ccc2c(ccn2CCC(=O)NC[C@@H]2CCCN3CCCC[C@H]23)c1,-0.958,-5.27
COCCN1CCN(C(=O)c2ccncc2F)Cc2cccnc21,-0.348,-48.6
CCc1ccccc1-n1cc(O)c(C(=O)N2CCCCC2)n1,1.02,31
O=C(c1cccn2ccnc12)N1CCCN(c2cccnn2)CC1,2.1,22.9
COc1cccc(CNC(CN2CCN(C)CC2)c2ccccc2)c1 (configuration not stated),3.94,-26
CCOc1ncccc1C(=O)N(C)Cc1ncc(C)c(OC)c1C,-0.375,19.7
COCC(=O)NCc1cccc(Br)c1,-1.9,20.1
Cc1ccc(C(=O)N2CCN(Cc3nc(C(C)C)no3)CC2)c(=O)[nH]1,2.27,26.1
CCN1CC(C(=O)NC(C)(C)CC(C)(C)C)CC1=O (configuration not stated),2.27,-6.14
Fc1ccc(OCc2noc(CN3CCc4cncnc4C3)n2)cc1,-0.7,-1.88
CNC(=O)c1cc2c(nc1N(C)C)CCN(S(=O)(=O)CC(C)C)CC2,-0.801,-2.65
Cc1cccnc1CN1CCC(c2nnc(Cn3cccn3)n2C)CC1,-1.2,-18.5
Cc1noc(C)c1CNC(=O)N1CCC(CO)CC1,2.21,-4.58
Cc1cc(N(C)C)nc(C2(C)CCCN2C(=O)c2cnccn2)n1 (configuration not stated),1.19,-0.274
CNS(=O)(=O)Cc1ccc(CNC(=O)Nc2cn[nH]c2)cc1,-0.228,-4.62
Cc1csc(C2CCCN(C(=O)c3ccc(=O)n(C)n3)C2)n1 (configuration not stated),3.09,-15.3
CNc1cc(N2CCCC2CNCc2cnc(C)cn2)ncn1 (configuration not stated),-0.989,-46
COc1ccc(C(=O)N2C[C@@H](C(=O)O)[C@H](c3ccccc3C)C2)c(O)c1,8.11,0.95
CC(C)c1ncc2c(n1)CN(Cc1cccc(C#N)c1)CC2,0.9,-1.08
COCC(=O)N1Cc2cnc(Cc3ccc(OC)cc3)nc2C1,2.73,-8.2
Cc1cc(C2CCCN(CCCNS(C)(=O)=O)C2)n[nH]1 (configuration not stated),-3.97,8.81
Cc1ccc(CN2C[C@@H]3COC[C@H](NS(C)(=O)=O)[C@@H]3C2)o1,3.2,-0.0539
CC(C)n1cc(C(=O)N2Cc3ccccc3OC3(CCOCC3)C2)cn1,-1.29,-21.7
O=C(NCC1CC1)c1nc(COc2ccc3c(c2)OCO3)no1,-5.11,-58.6

Compound,Percent Effect [1] [%],Percent Effect [2] [%]
COc1ccc2c(c1)C1(CCN(Cc3ccncc3)CC1)N(C)CC2,2.26,-1.38
CO[C@H]1CCN(Cc2cccc(C)n2)[C@@H]2CN(Cc3cccnc3)C[C@H]12,-0.57,-14.4
CN(Cc1ccsc1)C(=O)CS(=O)(=O)Cc1ccc(Cl)c(Cl)c1,3.95,41.2
CCCNC(=O)C1CCN(Cc2csc(C(C)(C)C)n2)CC1,-0.628,7.25
Cc1cc(C)n(CC2CCCN2C(=O)CCc2cscn2)n1 (configuration not stated),-0.678,17
CN(C)c1cc2c(nn1)CCN(C(=O)Cc1noc3ccccc13)C2,0.589,-8.79
CCC(C)NC(=O)Nc1ccc(CN2CCOC2=O)cc1 (configuration not stated),-0.167,-47.4
CCn1cc(C(=O)N2CCCC(c3[nH]ncc3S(C)(=O)=O)C2)cn1 (configuration not stated),-3.25,-8.37
c1ccc(-n2ccnc2)c(CNCC2CNc3ccnn3C2)c1 (configuration not stated),-5.71,-13.1
CCn1nc(C(=O)N2CCCC(n3cncn3)C2)ccc1=O (configuration not stated),-5.19,18.8
CC(=O)c1cccc(OCC(=O)NS(=O)(=O)c2ccc(C)s2)c1,-3.8,-7.24
Cn1ccc(CN2CCC(NC(=O)Cc3ccccc3)CC2)cc1=O,-3.72,8
CS(=O)(=O)N1CC[C@H]2[C@H](C[C@@H](Cn3cncn3)N2CC2CC2)C1,10.1,-8.81
CN(Cc1cn2c(n1)CN(CC1CC1)CC2)Cc1ccco1,3.75,-1.46
COc1ccc(CC(=O)N(C)Cc2nnc3ccccn23)cc1,2.36,2.4
COc1ccc(C)cc1CN1CCCC1Cn1nc(C)nc1C (configuration not stated),-7.82,-25.1
COCCN1CCCN(C(=O)NC(C)Cn2cccn2)CC1 (configuration not stated),1.3,-9.78
Cc1noc(C2CCN(Cc3cc(=O)n(C)c(=O)n3C)CC2)n1,-4.37,-1.09
Cc1nn(CC(=O)N2CCC(Nc3cccnn3)CC2)c(C)c1Cl,-1.63,-23.6
CC(Cn1cccn1)NC(=O)NCc1cccs1 (configuration not stated),-7.69,-7.84
Cc1cc(F)ccc1S(=O)(=O)NCc1cccc(C(=O)N2CCCC2)c1,-1.3,30.6
Cc1cc(CN2CCN(C(=O)C(C)C)[C@@H]3CS(=O)(=O)C[C@@H]32)ccc1F,2.51,-10.2
CC(C(=O)Nc1ncccn1)N1CCCN(c2nccs2)CC1 (configuration not stated),0.767,-54.2
Cc1nnc(N2C[C@@H](OCCCn3cccn3)[C@H]3OCCC[C@H]32)s1,-3.42,-13.8
O=C(NCCN1CCCc2ccccc21)c1scnc1Cl,-4.16,0.202
CC(C)NC(=O)COc1nc(C(C)C)no1,-2.64,-17.3

Compound,Percent Effect [1] [%],Percent Effect [2] [%]
CC(C(=O)N1CCCC1)N1CCC(c2nccn2Cc2cscn2)CC1 (configuration not stated),1.8,-3.75
CS(=O)(=O)N1CCC2(CN(C(=O)c3cccnc3)C2)C1,-2.07,-24.7
O=C(CN(Cc1ccccc1)CC1CCOCC1)NC(=O)NC1CC1,0.182,-31.8
COC[C@@H]1CC[C@H]2[C@H](CCN2C(=O)c2ccncc2F)O1,3.94,7.83
Cc1occc1C(=O)Nc1ccnc(OC2CCOC2)c1 (configuration not stated),-6.74,3.41
Cc1ccn(-c2ccccc2NCc2cccnc2C)n1,-3.62,0.821
Cc1ccc(NC2CCN(C(=O)c3ccsc3)CC2)nn1,-2.79,-2.79
CC(NC(=O)NCc1ccc(Cl)cc1)c1ccccn1 (configuration not stated),0.364,-27.4
Cc1cc(C[C@@H]2COC[C@@H]2NC(=O)CN2CCCN(C)CC2)on1,-1.58,-5.15
Cc1cnn(CC2CCCN2CCCc2nc3ccccc3o2)c1 (configuration not stated),1.34,-14.6
CCC(CNC(=O)Nc1cnn(CC)c1)N1CCCC1 (configuration not stated),-2.08,1.4
CN(C)CCN1CCOCC2(C1)CN(Cc1ccsc1)CCO2 (configuration not stated),6.63,3.8
Cc1nc(N)sc1C(=O)N1CCCC(c2nccn2CCCN(C)C)C1 (configuration not stated),-0.893,12.2
CN1CCN(c2cc(CNC(=O)c3ccc(=O)n(C)c3)ccn2)CC1,-4.9,-0.684
O=C(COCC1CC1)N1CCCC(n2cccn2)C1 (configuration not stated),4.67,-15.2
CN(C)C(=O)COC1COC2(CCN(S(C)(=O)=O)CC2)C1 (configuration not stated),-4.11,-11.5
O=C(CCNC(=O)c1ccoc1)Nc1c(F)cccc1F,4.76,-4.74
CN1CCN(Cc2nnc(C3CCN(CC4CC4)CC3)n2C)CC1,-0.891,2.65
COc1ccc(OC)c(NC(=O)c2nc3ccccc3n(C)c2=O)c1,1.01,-23.2
Cn1cnc2c1CCN(Cc1nc(-c3ccsc3)no1)C2,-8.92,-33
COc1ccc(C(=O)N2C[C@@H](CN3CCOCC3)[C@@H](CO)C2)c(C)c1,-0.54,2.18
CCN(CC)C(=O)CCNC(=O)N1CCC(c2ccccc2)C1 (configuration not stated),-1.42,-20.3
CCOC(=O)N1CCN(Cc2ccc(OCc3nccn3C)cc2)CC1,-4.7,-21.9
